Here are results for 45 sequences from the supplement of paper PMC11417369.

Over roughly 25,000 sequences, “ln(normalized median fluorescence intensity)” has its median near 7.1; the highest 2% begin near 10. The sample as a whole holds a higher share of the highest values than the screen did.

For this assay, the system named is PfSIP2 AP2 domain 1 (GST-tagged). As to the kind of experiment: gcPBM binding intensity (ln(normalized median fluorescence intensity)); higher = stronger DNA binding. The procedure, abridged:
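For binding intensity, the highest Masliner-normalised natural-log median intensity across replicate spots of either probe orientation was taken. Protein bound to the array was stained with Alexa488 anti-GST antibody and scanned at 488 nm. The protein, GST-tagged P. falciparum DNA-binding domains from E. coli at about 25 μg on average, had been applied for 1 h to an Agilent 4 × 180k array of primer-extended double-stranded 36-bp intergenic genomic probes and negative controls.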
“AATATAAAAATGCACACACACAAAAAAAAAAAAAAA [CACACA_site6546]”: the “gcPBM binding intensity (ln)” value was determined as 7.37.

Take “GATTTTAATGGGTGTACACATTTATTTATATAAAGT [CACACA_site5317]”: the “gcPBM binding intensity (ln)” value was found to be 7.54. Take “TTCTGTATACGGTGTGCACACAATTAAAAAAAAAAA [CACACA_site1416]”: the “gcPBM binding intensity (ln)” value stood at 9.47. The figure for “AGGTGCTTAATATATACACACATACAGATATATATA [CACACA_site5552]” is 7.6; for “ATATATATATGTTAGGTGCATATATATTTTGTGGAT [GTGCAC_site9964]” it is 9.6. The figure for “TTCTTGTTCCTGAAAGTGCATATAACAAAAATAACA [GTGCAC_site9635]” is 9.52; for “AGTACAGACATAGACACACACACACCCATAAAAAAA [CACACA_site1515]” it is 7.24. The figure for “TAGTTGCACATGTATACACACAAAAAATATTTTATG [CACACA_site475]” is 7.68. For the sequence ATATATATATATATAGTGCATAATGTTTTAATAGAT, the “gcPBM binding intensity (ln)” value is 9.54. The figure for “TGTATATAATCGAGTGCACACACAAAAAAAAAGTGA [CACACA_site8417]” is 10.4. Regarding “ATTTTTTTTTTTTTTTTGGGGGGGTATACTTTTAAA [CACACA_negctrl_site1020]”, the “gcPBM binding intensity (ln)” value worked out at 10.7. The same measure for “AAATTAAATAAATTTACACACTAAAAATTACATATA [CACACA_site1054]”: 6.88; for “TGTTTTTCATAGTGCACACATAACCAAAAATAGTAT [CACACA_site3150]”: 10.8; for “TTTCATATATATGAAACACACAAAGGAAAAAAAATT [CACACA_site4144]”: 7.23. The figure for “AGCATTTTAAGTTATACACACATTTTGAATCTATAT [CACACA_site7599]” is 6.89; for “TATTGTTCTTATTTAGTGCATATATAATATAATATA [GTGCAC_site9827]” it is 9.38; for “AATGGGATCATGGTATGTACTTACACAAATGAATTA [XGTACX_site5389]” it is 6.82. The figure for “TTTTTTTCTAATTATGCACACATATCAAAATATTCA [CACACA_site8886]” is 10.3. On to “AACTTTTTACAAACAGGTACGCATATATATATATAT [XGTACX_site5081]”, for which the “gcPBM binding intensity (ln)” value was found to be 8.9.

As for “ACCTATTTCAAACACACACACACACCCACAAACATA [CACACA_site977]”, the “gcPBM binding intensity (ln)” value was 7.62. Take “AATATAAATAAAAACACACACAATGGTACATATATA [CACACA_site3671]”: the “gcPBM binding intensity (ln)” value was 7.02. The figure for “GTTAATATTTTTGGGGGTACTTAAAAAAAAAAAAAA [XGTACX_site1477]” is 7.78. The figure for “TATCATATATGAAGGTGTACGATTTATTATATAAAT [XGTACX_site7010]” is 7.04; for “ATATATTATATATATTTTAAGTAATTTGCAAAAAAT [GTGCAC_negctrl_site361]” it is 7.01; for “TTATGGTGCAACATTATGCACACCGTTAAATAACTA [CACACA_site3846]” it is 11.9. Turning to “TATGTAATAAATAGTACACACACACCGATATATATA [CACACA_site8389]”, the “gcPBM binding intensity (ln)” value was determined as 7.46. The figure for “AAACAGAAGACATATACACACATACAAAAAAGTGCA [CACACA_site4699]” is 7.62; for “AGTGATACTAATTTTTGTACGCATAAAAGAATATTC [XGTACX_site6055]” it is 6.97. “TGTAAATTATAACGTGCACACATATTTAAAATGAAA [CACACA_site8915]”: the “gcPBM binding intensity (ln)” value was 10.6. Take “CTTATTGATTTAAAAAGTACATATATGTATATACAC [XGTACX_site4072]”: the “gcPBM binding intensity (ln)” value is 7.05. Consider “AAAACATAAATACATACACACATAATATATATTAAT [CACACA_site109]”, for which the “gcPBM binding intensity (ln)” value is 7.06. The same measure for “ATATATAACGTGCACACACACATTTACGTATGAATA [CACACA_site6948]”: 10.4. The figure for “AAGAAGAAACGGAAAAGTACAAAGAAGAAATAAGTA [XGTACX_site3680]” is 6.85. The same measure for TATATATATATATATGTGCACATTTTATTAAAATGT: 9.6. As for “ATATATATATATATATGTACGTACTCAGTTATGCCT [XGTACX_site453]”, the “gcPBM binding intensity (ln)” value worked out at 9.2. As for “ATCAAAATTGTCATTACACACCTTTATTTTTATAAT [CACACA_site5071]”, the “gcPBM binding intensity (ln)” value turned out to be 7.12.

For “ATATTATAGATATACACACACACATGCATGCACATA [CACACA_site6203]”, the “gcPBM binding intensity (ln)” value is 8.64.

As for “TTAATATAATTAAAATGTACTTATTTGTAAACATTA [XGTACX_site6313]”, the “gcPBM binding intensity (ln)” value was determined as 6.78.

On to “GCTATTTATTTATATTGTACTTTTTTTTTTTTTTTT [XGTACX_site3624]”, for which the “gcPBM binding intensity (ln)” value amounted to 7.67.

Take “ATATTTTTATTAGTAGTGCAATTTAGTGTATATATA [GTGCAC_site9542]”: the “gcPBM binding intensity (ln)” value came to 8.39. For “TAAAAAAAAACATGTGCACACGTTTTATCTACATAA [CACACA_site2336]”, the “gcPBM binding intensity (ln)” value came to 8.79.

As for “ATTATAAAAATATCGTGTACATATTTTTTAAAATAA [XGTACX_site5072]”, the “gcPBM binding intensity (ln)” value was found to be 7.12. The same measure for “TCTTTAAAAAAAAAAAAAAAAAATTCCAAATAAATA [TGCATGCA_negctrl_site538]”: 6.72; for “TTTAAATACAGACATACACACATACACGCACATATA [CACACA_site6400]”: 7.17; for “TAATATTTATGTTAATGTACAAAAAAACAAAACAAA [XGTACX_site301]”: 7.09.
